Each structure is given as a SMILES string. Activity calls are given as the source filed them.

Results on five compounds are retold here after PubChem BioAssay.

One assay addresses Albumin (Bos taurus) (UniProt P02769). The assay is described as follows: bovine serum albumin binders on microarray, profiling panel, artefact control for SMM control protein annotation, biochemical, small-molecule microarray, Alexa647 label, 635/667 nm fluorescence (AID 1118).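 Further: score merges 667 nm emission intensity and signal-to-noise per printed compound spot.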 The following applies: BSA-A647 binding, fluorescence 635 nm, higher = more signal.
Assay [1] can be described thus: small-molecule microarray binders of probe aXIP, primary screen, biochemical, NeuroSMM set, 635/667 nm fluorescence (AID 1119).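 Further: probe is the protein aXip251-270 applied at 1 µg/mL to compound-printed slides; binding of probe to printed compounds measured as 667 nm fluorescence plus signal to noise.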 The following applies: higher = more signal, called active from +8 up or from −8 down.
A short description of assay [2]: small-molecule binders of probe aNOTCH3, primary screen, biochemical, small-molecule microarray, 635/667 nm fluorescence (AID 1120).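 Further: probe is a biotin-tagged antibody raised against NOTCH3 rather than NOTCH3 protein; score merges spot fluorescence near 667 nm with spot signal to noise.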 To be noted: higher = more signal.
Assay [3] in a line: small-molecule binders of probe aNOTCH2, primary screen, biochemical, small-molecule microarray, 635/667 nm fluorescence (AID 1121).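 Further: score merges feature fluorescence read at 667 nm with its signal to noise.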 The following applies: higher = more signal.
The target in assay [4] is Carbonic anhydrase 2 (Homo sapiens) (UniProt P00918). The assay is described as follows: CAII small-molecule binders, profiling panel, biochemical, small-molecule microarray, Alexa647-labelled CAII (AID 1122). To be noted: CAII-A647 binding fluorescence, higher = more signal.
Assay [5] in a line: COS7 lysate on small-molecule microarray, probe aHis, 635 nm (AID 1123).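 Further: z-score combines 667nm fluorescence intensity with signal-to-noise per printed compound spot.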 To be noted: COS7 cell lysate, fluorescence, higher = more signal.
A short description of assay [6]: compound binding in COS7 lysate, probe aLAP1, primary screen, cell lysate, small-molecule microarray (AID 1124).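 Further: lysate comes from COS7 cells expressing LAP1 and is applied at 0.3 µg/mL; score merges spot fluorescence near 667 nm with signal-to-noise over triplicate slides.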 To be noted: probe aLAP1, fluorescence, higher = more signal.
Another assay deals with Sam68 (KHDRBS1). The experiment in a line: Sam68 small-molecule binders, primary screen, biochemical, small-molecule microarray, 635 nm fluorescence (AID 1125).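 Further: score merges 667 nm channel intensity with signal to noise over triplicate slides.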 The following applies: small-molecule microarray binding, higher = more signal.
For assay [7], the system named is Chordin-like protein 2 (CHRDL2). The experiment in a line: CHRDL2 small-molecule binders, primary screen, biochemical, small-molecule microarray, 635 nm fluorescence (AID 1126).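 Further: printed compound slides probed with Chrdl2 protein at 4 µg/mL for 1 h at 4 C; score merges 667 nm emission intensity with signal to noise over three replicate slides.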 The following applies: small-molecule microarray binding, fluorescence 635 nm; higher = more signal.
Assay [8] addresses Concanavalin-A (Canavalia ensiformis) (UniProt P02866). The experiment in a line: ConA small-molecule binders, primary screen, artefact control for SMM control protein annotation, biochemical, small-molecule microarray, Alexa647 label, 635 nm (AID 1127).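 Further: z combines 667 nm emission intensity with signal-to-noise across three replicate slides.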 To be noted: ConA-A647 binding fluorescence, higher = more signal.
The nature of assay [9]: anti-His antibody binders, primary screen, artefact control for SMM control protein annotation, biochemical, small-molecule microarray, 635 nm fluorescence (AID 1128).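 Further: score merges feature fluorescence with signal-to-noise for each printed compound spot.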 The following applies: anti-His Alexa647 antibody binding, higher = more signal.
Assay [10] relates to Human papillomavirus type 1a E7 protein (residues 1-88). The assay is described as follows: HPV1a E7 small-molecule binders, primary screen, biochemical, small-molecule microarray, residues 1-88, 635 nm (AID 1129). The following applies: small-molecule microarray binding, fluorescence 635 nm; higher = more signal.
Assay [11] has as its target Focal adhesion kinase 1 (Homo sapiens) (UniProt Q05397). The assay is described as follows: small-molecule microarray binders of FAK, primary screen, biochemical, 635/667 nm fluorescence, BSA, DTT (AID 1130).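 Further: composite of spot emission at 667 nm and signal to noise over triplicate slides.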 The following applies: PTK2 binding, 635 nm fluorescence, higher = more signal.
Assay [12] has as its system Fibrinogen (Alexa647-labelled). The experiment in a line: fibrinogen binders on compound microarrays, profiling panel, artefact control for SMM control-protein annotation, biochemical, small-molecule microarray, 635/667 nm fluorescence (AID 1131).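 Further: z-score merges 667 nm fluorescence with per-spot signal-to-noise over triplicate slides.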 To be noted: fibrinogen-A647 binding fluorescence, higher = more signal.
Assay [13] has as its target Follistatin (Homo sapiens) (UniProt P19883). The assay is described as follows: follistatin binders on small-molecule microarrays, primary screen, biochemical, small-molecule microarray, 635/667 nm fluorescence (AID 1132). The following applies: FST binding, 635 nm fluorescence, higher = more signal.
Assay [14] deals with Fibroblast growth factor 2 (Homo sapiens) (UniProt P09038). The assay is described as follows: FGF2 binders on small-molecule microarrays, primary screen, biochemical, small-molecule microarray, 635/667 nm fluorescence (AID 1133). The following applies: small-molecule microarray binding, FGF2, fluorescence 635/667; higher = more signal.
Fibroblast growth factor 2 (Homo sapiens), sequence (P09038 whole entry, looked up): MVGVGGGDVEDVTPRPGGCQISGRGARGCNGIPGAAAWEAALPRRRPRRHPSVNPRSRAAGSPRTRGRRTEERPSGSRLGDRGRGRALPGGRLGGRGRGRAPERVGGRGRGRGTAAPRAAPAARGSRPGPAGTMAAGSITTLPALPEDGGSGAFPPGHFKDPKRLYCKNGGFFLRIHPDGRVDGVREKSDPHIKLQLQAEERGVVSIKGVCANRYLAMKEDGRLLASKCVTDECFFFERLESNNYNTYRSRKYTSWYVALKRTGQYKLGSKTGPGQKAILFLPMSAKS
The nature of assay [15]: mitochondrial membrane potential change in A549 cells, profiling panel, cell-based, JC-1 fluorescence, basal, 24 h, 100 nL (AID 1138).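 Further: A549 lung adenocarcinoma cells under basal conditions with no added stimulus; test concentration not given here.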 To be noted: higher = more signal.
The next assay relates to Lefty1. The experiment in a line: Lefty1 binders on small-molecule microarrays, primary screen, biochemical, small-molecule microarray, 635/667 nm fluorescence (AID 1139). To be noted: small-molecule microarray binding, fluorescence 635/667; higher = more signal.
The test system of assay [16] is wheat germ agglutinin (Triticum aestivum), Alexa647-labelled. The assay is described as follows: wheat germ agglutinin binders on compound microarrays, profiling panel, artefact control for SMM control-protein annotation, biochemical, small-molecule microarray, 635/667 nm fluorescence (AID 1140).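 Further: score merges 667 nm feature emission with signal to noise over triplicate slides.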 To be noted: WGA-A647 binding, 635 nm fluorescence, higher = more signal.

The target in assay [17] is Luciferin 4-monooxygenase (Photinus pyralis) (UniProt P08659). The experiment in a line: firefly luciferase enzyme inhibitors, primary screen, biochemical, luminescence, purified enzyme, 2006 set (AID 1141).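 Further: cell-free assay with purified firefly luciferase at 100 ng per well in PBS; test concentration not given here.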 To be noted: SteadyGlo luminescence, 30 min, higher = more signal, called active from +8 up or from −8 down.
Luciferin 4-monooxygenase (Photinus pyralis), sequence (P08659 whole entry, looked up): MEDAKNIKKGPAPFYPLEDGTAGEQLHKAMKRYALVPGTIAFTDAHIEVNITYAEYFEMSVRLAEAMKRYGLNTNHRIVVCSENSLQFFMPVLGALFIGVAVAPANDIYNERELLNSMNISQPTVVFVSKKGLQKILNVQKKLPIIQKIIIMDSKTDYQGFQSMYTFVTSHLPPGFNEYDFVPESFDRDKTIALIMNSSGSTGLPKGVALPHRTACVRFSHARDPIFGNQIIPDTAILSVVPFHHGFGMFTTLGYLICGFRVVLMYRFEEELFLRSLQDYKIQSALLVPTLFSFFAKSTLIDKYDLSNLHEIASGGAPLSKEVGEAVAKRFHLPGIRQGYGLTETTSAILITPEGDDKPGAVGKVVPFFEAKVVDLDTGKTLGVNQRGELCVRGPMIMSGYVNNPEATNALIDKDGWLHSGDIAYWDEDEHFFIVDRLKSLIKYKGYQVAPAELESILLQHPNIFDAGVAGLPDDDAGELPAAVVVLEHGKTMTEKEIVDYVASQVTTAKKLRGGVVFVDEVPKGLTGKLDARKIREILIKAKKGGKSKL

Focal adhesion kinase 1 (Homo sapiens), sequence (Q05397 whole entry, looked up): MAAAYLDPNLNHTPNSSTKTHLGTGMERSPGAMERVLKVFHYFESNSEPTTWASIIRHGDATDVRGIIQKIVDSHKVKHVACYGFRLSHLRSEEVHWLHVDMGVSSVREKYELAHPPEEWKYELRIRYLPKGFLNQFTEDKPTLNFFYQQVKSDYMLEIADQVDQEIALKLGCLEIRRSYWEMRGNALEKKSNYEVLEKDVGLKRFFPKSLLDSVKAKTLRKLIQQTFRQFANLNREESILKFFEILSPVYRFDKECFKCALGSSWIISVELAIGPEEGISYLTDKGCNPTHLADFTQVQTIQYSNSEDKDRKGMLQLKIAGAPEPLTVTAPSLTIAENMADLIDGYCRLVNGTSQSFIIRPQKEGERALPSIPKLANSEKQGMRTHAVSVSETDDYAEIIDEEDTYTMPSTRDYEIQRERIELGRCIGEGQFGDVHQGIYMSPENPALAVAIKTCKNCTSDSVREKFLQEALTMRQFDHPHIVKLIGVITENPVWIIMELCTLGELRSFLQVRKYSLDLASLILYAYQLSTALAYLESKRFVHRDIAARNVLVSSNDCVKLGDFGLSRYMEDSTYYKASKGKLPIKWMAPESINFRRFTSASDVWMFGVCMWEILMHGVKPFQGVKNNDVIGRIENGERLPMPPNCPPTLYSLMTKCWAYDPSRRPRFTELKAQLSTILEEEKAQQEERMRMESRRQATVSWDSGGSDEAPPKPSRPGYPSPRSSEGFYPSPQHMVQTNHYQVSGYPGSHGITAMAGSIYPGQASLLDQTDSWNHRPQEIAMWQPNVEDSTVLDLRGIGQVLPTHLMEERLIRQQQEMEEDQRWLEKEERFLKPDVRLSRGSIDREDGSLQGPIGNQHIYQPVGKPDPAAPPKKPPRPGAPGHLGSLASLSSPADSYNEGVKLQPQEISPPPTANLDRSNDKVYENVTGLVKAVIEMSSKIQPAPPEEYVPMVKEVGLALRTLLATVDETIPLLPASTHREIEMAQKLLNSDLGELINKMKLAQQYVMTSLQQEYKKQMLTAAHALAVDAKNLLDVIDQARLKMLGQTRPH
Albumin (Bos taurus), sequence (P02769 whole entry, looked up): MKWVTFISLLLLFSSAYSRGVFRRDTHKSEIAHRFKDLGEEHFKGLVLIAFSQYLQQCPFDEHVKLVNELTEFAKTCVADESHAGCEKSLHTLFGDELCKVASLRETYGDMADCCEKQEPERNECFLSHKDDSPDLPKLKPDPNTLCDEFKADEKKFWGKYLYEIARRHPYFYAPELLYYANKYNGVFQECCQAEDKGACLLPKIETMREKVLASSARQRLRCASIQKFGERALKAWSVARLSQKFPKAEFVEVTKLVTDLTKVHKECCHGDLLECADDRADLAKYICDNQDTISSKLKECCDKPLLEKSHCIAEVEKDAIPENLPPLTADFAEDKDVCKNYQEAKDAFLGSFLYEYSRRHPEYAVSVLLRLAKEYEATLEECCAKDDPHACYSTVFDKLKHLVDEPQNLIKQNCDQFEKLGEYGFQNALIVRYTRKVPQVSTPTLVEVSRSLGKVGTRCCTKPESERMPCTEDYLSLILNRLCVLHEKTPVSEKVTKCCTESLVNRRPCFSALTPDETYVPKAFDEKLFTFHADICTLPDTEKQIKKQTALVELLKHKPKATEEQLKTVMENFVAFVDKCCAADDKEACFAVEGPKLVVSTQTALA
Concanavalin-A (Canavalia ensiformis), sequence (P02866 whole entry, looked up): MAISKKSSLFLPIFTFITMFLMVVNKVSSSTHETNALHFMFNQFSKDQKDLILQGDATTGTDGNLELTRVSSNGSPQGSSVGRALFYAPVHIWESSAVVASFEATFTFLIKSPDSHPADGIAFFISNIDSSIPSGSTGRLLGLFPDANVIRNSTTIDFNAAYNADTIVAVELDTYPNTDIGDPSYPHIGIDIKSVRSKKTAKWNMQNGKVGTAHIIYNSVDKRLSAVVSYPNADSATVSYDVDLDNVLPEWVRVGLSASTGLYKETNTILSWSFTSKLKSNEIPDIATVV
Follistatin (Homo sapiens), sequence (P19883 whole entry, looked up): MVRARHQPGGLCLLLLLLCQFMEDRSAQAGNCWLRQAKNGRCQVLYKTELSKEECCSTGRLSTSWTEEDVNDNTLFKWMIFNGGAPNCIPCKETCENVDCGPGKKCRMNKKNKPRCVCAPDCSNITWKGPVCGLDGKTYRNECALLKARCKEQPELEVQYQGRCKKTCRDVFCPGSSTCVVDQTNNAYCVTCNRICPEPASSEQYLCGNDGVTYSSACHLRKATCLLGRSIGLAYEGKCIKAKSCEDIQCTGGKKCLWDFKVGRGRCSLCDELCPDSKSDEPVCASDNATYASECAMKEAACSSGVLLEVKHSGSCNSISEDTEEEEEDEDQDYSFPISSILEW

Regarding `C=C[C@H](COC(C)=O)N(Cc1ccc(OC(C)=O)c(OC)c1)S(=O)(=O)c1ccc(Br)cc1`, the composite z-score in the assay with Albumin (Bos taurus) stood at 0.777; in [2] it was 0.223; in assay [3], 0.272; in assay [4], 0.512; in assay [5] it was 0.987; in assay [6], 0.509. In addition, the composite z-score with Sam68 (KHDRBS1) is 0.988; in assay [7], 0.771; in assay [8] it was 1.04; in assay [9] it was 1.29; in assay [10], 1.12; in assay [11], -0.174. The composite z-score came to 0.59 in assay [12]; 1.37 in [13]; 1.75 in assay [14]; 1.02 in the assay on Lefty1; 0.492 in [16]. Further, the composite Z-score in assay [1] is 0.365 (inactive). Moreover, the z-score in assay [15] is 1.15; in assay [17], 0.271 (inactive).

Consider `CC1=C2[C@@H](CCc3ccccc3)OB(O)C[C@@H]2n2c(=O)n(-c3ccccc3)c(=O)n2C1`, for which the composite z-score was 0.201 with Albumin (Bos taurus); 0.199 in [2]; -0.11 in assay [3]; 0.478 in assay [4]; 0.224 in assay [5]; 0.0327 in assay [6]. Moreover, the composite z-score with Sam68 (KHDRBS1) amounted to 0.617; in assay [7], 0.469; in assay [8] it was 1; in [9], 0.324; in assay [10], 0.479; in assay [11] it was 0.233. The composite z-score was determined as 0.923 in assay [12]; 0.794 in [13]; 0.618 in [14]; 0.897 with Lefty1; 0.0099 in assay [16]. For the same compound, the composite Z-score in [1] is 0.131 (inactive). Moreover, the z-score in assay [15] was 0.235; in assay [17], -0.85 (inactive).

`CCOC(=O)[C@H]1C[C@H]2O[C@@]23C[C@H]1C(=O)N1CCCC1[C@@H]3O[Si](C)(C)C(C)(C)C` (stereo not given in full): the composite z-score with Albumin (Bos taurus) was -0.505; in [2], 0.0203; in [3], -0.102; in assay [4], -0.123; in [5], 0.178; in [6], -0.244. Moreover, the composite z-score is -0.445 with Sam68 (KHDRBS1); -0.694 in assay [7]; -1.61 in assay [8]; -0.288 in [9]; -0.311 in [10]; -0.349 in assay [11]. Moreover, the composite z-score was -0.466 in assay [12]; -0.068 in assay [13]; -0.0656 in assay [14]; 0.225 in the assay with Lefty1; -0.339 in assay [16]. For the same compound, the composite Z-score in [1] was 0.545 (inactive). For the same compound, the values for the z-score in assay [15] and in assay [17] were -0.341 and 0.261 (inactive), respectively.

Regarding `COCCOC(=O)N1C(=O)[C@@]2(c3cc(C#CCCO)ccc31)[C@H](C(=O)NC[C@H](O)c1ccccc1)[C@H]1C(=O)O[C@H](c3ccccc3)[C@H](c3ccccc3)N1[C@@H]2c1ccc(O)cc1`, the composite z-score is 0.508 with Albumin (Bos taurus); -0.0362 in [2]; -0.115 in [3]; 0.568 in assay [4]; 0.813 in assay [5]; 0.16 in assay [6]. The composite z-score in the assay with Sam68 (KHDRBS1) is 0.053; in assay [7], -0.496; in assay [8], 1.09; in [9], 1.69; in assay [10] it was 0.789; in assay [11], 0.148. In addition, the composite z-score in assay [12] was -0.134; in assay [13] it was 1.09; in [14], 0.837; with Lefty1, 0.429; in assay [16] it was 0.363. Further, in [1], the composite Z-score is -0.302 (inactive). Besides, the z-score is -0.319 in [15] and 0.788 (inactive) in assay [17].

Take `C[N+](C)(C)CCCCCCNC(=O)[C@H]1C[C@H]2C(=O)N3CCC[C@H]3C(=O)N2[C@H]1c1ccc(O)cc1`: the composite z-score with Albumin (Bos taurus) was -0.608; in assay [2] it was 0.0039; in assay [3], -0.107; in [4], 0.5; in assay [5] it was 1.73; in [6] it was -0.379. Moreover, the composite z-score in the assay with Sam68 (KHDRBS1) was 0.485; in assay [7], 0.472; in assay [8], 0.709; in assay [9], -0.167; in assay [10], 0.0132; in assay [11], -0.166. The composite z-score in assay [12] is -0.876; in [13], 1.14; in [14], 0.693; in the assay with Lefty1, 1.12; in [16], -0.411. In addition, the composite Z-score in assay [1] is 0.287 (inactive). Further, the results for the z-score in [15] and in assay [17] were -1.39 and 0.908 (inactive), respectively.
